High-throughput results deposited in PubChem by several laboratories.
Shown are actives, neighbours in structure and some others; about 21% of the full set was active somewhere.
CYP2C19 act: activators of human cytochrome P450 2C19; recombinant CYP2C19, luciferin-H EGE luminescence; hits give high values; 0 = fully inhibited enzyme, 1 = untreated enzyme; 96,000 tested, under 10 active; AID 1025; activation factor at 5 µM; P33261;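 active = activation factor of at least 2 at 5 µM in the primary screen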
CYP2C19 inhib: human CYP2C19 inhibition | AID 778 | CYP2C19 Supersomes, luciferin-H EGE luminescence, 30 min | 96,000 compounds, 21% hits | inhibition, % at 5 µM | P33261;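 active = CYP2C19 inhibition above a set limit at 5 µM in the primary screen, cut at about 50% in these data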
MRP1 act: activators of MRP-1. H69AR cells + doxorubicin, viability rescue, CellTiter-Glo. viability increase, % at 10 µM. 140,000 compounds, 0.61% hits. AID 799;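 active = viability gain under doxorubicin at or above a set limit, the compound median plus 3 SD, cut at about 4.7% in these data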;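 also: MRP-1 overexpressing cells given doxorubicin 25 µM after compound pretreatment; 18-22 h compound pretreatment then 72 h with doxorubicin before readout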
MRP resist rev: MRP-mediated drug resistance reversal. differential viability (reversal), % at 10 µM. 85,000 compounds, 0.04% hits. H69AR cells + 2 uM doxorubicin, CellTiter-Glo, 72 h;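 active = viability drop by adding the cancer drug above about 55%, with treated viability meeting a 40% cutoff, limit read from the data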;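 also: larger differential means the compound sensitizes cells more to doxorubicin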
CYP2C9 inh: inhibitors of human CYP2C9; P11712; CYP2C9 Supersomes, luciferin-H conversion, luminescence; inhibition, % at 5 µM; 96,000 compounds, 20% hits;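 active = blocking of liver enzyme CYP2C9 beyond about 50% at 5 µM, limit read from the data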
Target sequence (P11712 whole entry, looked up): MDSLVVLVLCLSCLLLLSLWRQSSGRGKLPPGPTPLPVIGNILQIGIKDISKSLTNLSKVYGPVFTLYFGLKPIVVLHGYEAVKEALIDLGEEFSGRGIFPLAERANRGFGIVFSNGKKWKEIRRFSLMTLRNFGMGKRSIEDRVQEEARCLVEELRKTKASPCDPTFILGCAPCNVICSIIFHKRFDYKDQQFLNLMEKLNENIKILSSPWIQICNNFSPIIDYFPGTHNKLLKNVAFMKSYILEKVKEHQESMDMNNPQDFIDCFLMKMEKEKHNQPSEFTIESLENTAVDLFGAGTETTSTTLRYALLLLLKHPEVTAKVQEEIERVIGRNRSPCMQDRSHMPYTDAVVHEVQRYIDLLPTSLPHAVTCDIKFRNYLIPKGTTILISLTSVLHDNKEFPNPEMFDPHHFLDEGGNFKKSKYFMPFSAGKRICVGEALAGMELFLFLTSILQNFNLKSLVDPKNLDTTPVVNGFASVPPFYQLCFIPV
CYP2C9 act: CYP2C9 (human) activation. activation factor at 5 µM. 96,000 compounds, 1.4% hits. recombinant CYP2C9, luciferin-H conversion, luminescence; hits give high values; factor 1 = untreated enzyme, 0 = blocked. P11712. AID 1024;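 active = activation factor of 2 or more for CYP2C9 at a 5 µM dose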
Of the large screens only hits and unclear results are named; the others gave an inactive call.

N/C(=N\OC(=O)CCCCCN1C(=O)c2ccccc2C1=O)c1ccccc1	none (no result: MRP resist rev)
COc1ccc(CN(C(=O)CNC(=O)c2ccco2)C(C(=O)NC2CCCC2)c2ccco2)cc1 (centres undefined)	CYP2C19 inhib 62, CYP2C9 inh 62
CCOc1cc(/C=N/O)cc(Br)c1OCC(=O)NCc1ccccc1	none (no result: CYP2C19 act, CYP2C19 inhib, MRP resist rev, CYP2C9 inh, CYP2C9 act)
CCOC(=O)N1CCN(C(=O)c2ccc(NC(=O)c3ccc(C)cc3)cc2)CC1	CYP2C9 inh 70.4
C/C(=N\NC(=O)c1nn(C)c(C)c1Br)c1cccc(NC(=O)c2ccc(F)cc2)c1	none (no result: CYP2C19 act, CYP2C19 inhib, MRP resist rev, CYP2C9 inh, CYP2C9 act)
COc1ccc(-c2cc(C(=O)N3CCOCC3)c3cc(C)ccc3n2)cc1	CYP2C9 inh 59.2
COc1ccc(NS(=O)(=O)c2ccc(C)c(NC(=O)c3ccc(C)c(S(=O)(=O)N4CCOCC4)c3)c2)cc1	none (no result: CYP2C19 act, CYP2C19 inhib, MRP resist rev, CYP2C9 inh, CYP2C9 act)
Cc1cccc(CN2CCN(c3ccccn3)CC2)c1	none (no result: CYP2C19 act, CYP2C19 inhib, MRP1 act, CYP2C9 inh, CYP2C9 act)
COc1cc(/C=N/NC(=O)c2cccnc2)ccc1OCC(=O)N1CCOCC1	none (no result: CYP2C19 act, CYP2C19 inhib, MRP resist rev, CYP2C9 inh, CYP2C9 act)
Cc1ccccc1S(=O)(=O)c1c(C)cc(C)n(C(C)C)c1=O	none
Cc1ccc(C(=O)CSc2n[nH]c(-c3ccco3)n2)cc1C	none
CCCn1c(=O)n(C)c(=O)c2c(SCC(=O)NCc3ccco3)nc(C3CC3)nc21	CYP2C9 inh 59
COc1ccc(-c2csc(N(CCCN3CCOCC3)C(=O)c3ccco3)n2)cc1	none
Cc1ccc(C(=O)Nc2c(C(=O)NCc3ccco3)cnn2-c2ccccc2)cc1	CYP2C9 inh 56
CC1=CC(C)(C)N(C(=O)CSc2nnc(N)s2)c2cc(C)c(C)cc21	CYP2C19 inhib 77, CYP2C9 inh 70 (no result: MRP resist rev)
COc1cccc(CNC(=O)Cc2ccc(-n3c(=O)[nH]c4ccccc4c3=O)cc2)c1	none (no result: CYP2C19 act, CYP2C19 inhib, MRP resist rev, CYP2C9 inh, CYP2C9 act)
CCNC(=O)/C(C#N)=C/c1c(N2CCOCC2)nc2ccccn2c1=O	none (no result: CYP2C19 act, CYP2C19 inhib, MRP resist rev, CYP2C9 inh, CYP2C9 act)
CCN(c1ccccc1)S(=O)(=O)c1ccc(OC)c(OC)c1	CYP2C19 inhib 56
CCOC(=O)C1=C(C)OC(N)=C(C#N)C1c1cc(Cl)c(OCC(N)=O)c(OC)c1 (centres undefined)	CYP2C9 inh 89
Cc1c(O)ccc2c3c(c(=O)oc12)CCCC3	CYP2C19 inhib 69, CYP2C9 act 3
CC(Oc1ccc(Cl)cc1Cl)C(=O)NCCCN(C)C (centres undefined)	none
O=C(c1ccc(Br)s1)N1CCCC1	none
O=C(CC1Sc2ccccc2NC1=O)OC(C(=O)NCCc1ccccc1)c1cccnc1 (centres undefined)	CYP2C19 inhib 55.1
CCC1CCC/C1=N\NC(=O)c1cc(C)[nH]n1 (centres undefined)	none (no result: MRP resist rev)
CCOC(=O)N1CCC(n2c(SCC(=O)N3CCC(C)CC3)nc3ccccc3c2=O)CC1	CYP2C19 inhib 57, CYP2C9 inh 60
CCOc1cc(C)c(C(C)C)cc1S(=O)(=O)N1CCOCC1	none
COc1ccc(-c2nc(Cn3c(SCc4ccc(F)cc4)nc4ccncc43)c(C)o2)cc1OC	CYP2C19 inhib 89, CYP2C9 inh 90
COc1ccc(Br)cc1CNC(=O)C1CCN(S(=O)(=O)N2CCCCC2)CC1	CYP2C9 act 2.2
C=CCNc1nc2c(c(=O)[nH]c(=O)n2C)n1Cc1cccc(C)c1	none (no result: CYP2C19 act, CYP2C19 inhib, CYP2C9 inh, CYP2C9 act)
CC1(C)Cc2c(c(N3CCOCC3)nc3snc(N)c23)CO1	none
COc1ccccc1N1CCN(C(c2ccc(Cl)cc2)c2nnnn2C(C)(C)C)CC1 (centres undefined)	CYP2C19 inhib 89, CYP2C9 inh 87
CC(=O)NC1(c2ccc(F)cc2)CCN(C(=O)Nc2ccc(F)cc2F)CC1	none
CCOC(=O)C1=C(CC)Nc2ccccc2N=C1NC(=O)c1ccc(S(=O)(=O)N(C)C)cc1	CYP2C19 inhib 92.0, CYP2C9 inh 92.6
CC(C)C(=O)Nc1cccc(C(=O)Nc2nccs2)c1	CYP2C9 inh 86
O=c1[nH]c(CN2CCN(Cc3ccc4c(c3)OCO4)CC2)nc2sc3c(c12)CCC3	none (no result: MRP1 act)
c1ccc(-c2cnnc(N3CCCCC3)n2)cc1	CYP2C19 inhib 83.3
CC(NS(=O)(=O)c1ccc(CCC(=O)NCc2ccco2)cc1)c1ccccc1 (centres undefined)	none (no result: CYP2C19 act, CYP2C19 inhib, MRP resist rev, CYP2C9 inh, CYP2C9 act)
COCCN1C(=O)N[C@@H](c2ccccc2)C(C(C)=O)=C1C	none (no result: CYP2C19 act, CYP2C19 inhib, MRP resist rev, CYP2C9 inh, CYP2C9 act)
COc1ccccc1Cn1nnc2c(=O)[nH]c(C3CCN(C(=O)c4ccccc4Cl)CC3)nc21	CYP2C19 inhib 75, CYP2C9 inh 94
COC(=O)c1ccc(CSc2nc(-c3ccco3)cc(C(F)(F)F)n2)o1	CYP2C9 inh 74.8 (no result: MRP resist rev)
COCCn1c(COc2cccc(OC)c2)nnc1SCC(=O)N1CCOCC1	none
O=C(COC(=O)c1cccc(S(=O)(=O)N2CCOCC2)c1)Nc1ccc2c(c1)OCO2	CYP2C19 inhib 70, CYP2C9 inh 61
Cc1cccc2cc(CN(Cc3ccccc3)C(=O)c3cccc(F)c3)c(Cl)nc12	CYP2C9 inh 62.2 (no result: MRP resist rev)
Cc1cc(C)c(-c2cc(NC(=O)CSc3n[nH]c(N)n3)n(-c3ccccc3)n2)cc1C	CYP2C19 inhib 94, CYP2C9 inh 90 (no result: MRP resist rev)
Cc1ccc(C(=O)CC2(O)C(=O)N(CCc3ccccc3)c3ccc(Br)cc32)o1 (centres undefined)	CYP2C19 inhib 97.9, CYP2C9 inh 93.3
Nc1nnc(CCC2CCCCC2)s1	CYP2C19 inhib 73.3
CC(=O)C1=C(O)C(=O)N(CCCn2ccnc2)C1c1ccc(C)cc1 (centres undefined)	CYP2C19 inhib 60 (no result: MRP resist rev)
CN(c1ccc(OCC(=O)OCC(=O)Nc2c(F)c(F)c(F)c(F)c2F)cc1)S(=O)(=O)c1ccc(F)cc1	none (no result: CYP2C19 act, CYP2C19 inhib, MRP resist rev, CYP2C9 inh, CYP2C9 act)
O=C(Cc1ccccc1)Nc1nc(-c2cccs2)cs1	none
COc1ccc(NC(=O)c2ccc(NS(=O)(=O)c3c(C)noc3C)cc2)cc1OC	none (no result: MRP resist rev)
CCc1c(C)nc2ncnn2c1NCCc1ccccc1	CYP2C19 inhib 64
Cc1cc(C)n(C(=O)CCCCCCCC(=O)n2nc(C)cc2C)n1	none (no result: CYP2C19 act, CYP2C19 inhib, CYP2C9 inh, CYP2C9 act)
CCN(CC)S(=O)(=O)c1ccc(OCC(=O)NCc2ccccc2)cc1	CYP2C9 inh 67
CCCCOc1ccccc1NC(=O)Cn1c(-c2nonc2N)nc2ccccc21	CYP2C9 inh 69.7 (no result: MRP resist rev)
O=c1c2cnn(-c3ccc(F)cc3)c2ncn1Cc1cccnc1	CYP2C19 inhib 50
COCC(=O)OCC(=O)Nc1cc(C)c(C)cc1[N+](=O)[O-]	none (no result: CYP2C19 act, CYP2C19 inhib, MRP resist rev, CYP2C9 inh, CYP2C9 act)
COc1cc(CNCCSc2nnnn2C)cc(Br)c1OCc1ccc(F)cc1	CYP2C19 inhib 76 (no result: MRP resist rev)
CCC(=O)Nc1nonc1-c1nc2ccccc2n1Cc1ccccc1	none
Cn1c(SCC(=O)NCc2ccc3c(c2)OCO3)nc2scc(-c3cccs3)c2c1=O	CYP2C9 inh 80
CCn1cc(C(=O)OCC(=O)c2cc(C)n(-c3ccc(OC(F)F)cc3)c2C)c(=O)c2ccc(C)nc21	none (no result: CYP2C19 act, CYP2C19 inhib, MRP resist rev, CYP2C9 inh, CYP2C9 act)
N#CC1=C(N)Oc2n[nH]c(-c3ccncc3)c2C1c1ccsc1 (centres undefined)	CYP2C9 inh 89
O=C1COC(c2ccccc2)C2CCCCN12 (centres undefined)	none (no result: CYP2C19 act, CYP2C19 inhib, MRP resist rev, CYP2C9 inh, CYP2C9 act)
COc1ccc(NC(=O)Cc2ccccc2)cc1	none (no result: CYP2C19 act, CYP2C19 inhib, CYP2C9 inh, CYP2C9 act)
Cc1ccc2[nH]c(=O)c(CN(Cc3ccccc3Cl)C(=O)N3CCOCC3)cc2c1	CYP2C19 inhib 82.4, CYP2C9 inh 71.7
COc1ccc(NC(=O)CSc2ncnc3c2cnn3CCc2ccccc2)cc1	none (no result: CYP2C19 act, CYP2C19 inhib, MRP resist rev, CYP2C9 inh, CYP2C9 act)
